Calls of active or inactive are those of the source. Unless noted, no rule for the calls is given here.
Key:
[1] = A549 cell viability effects, profiling panel, calcein-AM fluorescence, 48 h, basal (AID 1162); conditions: higher = more signal; also: test concentration not given here
[2] = adipocyte viability effects, profiling panel, cell-based, 3T3-L1 adipocytes, calcein-AM fluorescence, 48 h, basal (AID 1163); conditions: 3T3-L1 adipocytes viability, higher = more signal; also: test concentration not given here
[3] = HepG2 cell viability effects, profiling panel, calcein-AM fluorescence, 48 h, basal (AID 1164); conditions: higher = more signal; also: test concentration not given here
[4] = MM1S cell viability effects, profiling panel, calcein-AM fluorescence, 48 h, basal (AID 1165); conditions: higher = more signal;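 also: viability of MM1S multiple myeloma cells under basal unstimulated conditions; test concentration not given here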
[5] = basal RPMI8226 viability, no added stimulus, profiling panel, cell-based, calcein-AM fluorescence, 48 h, PK04 Diversity Set (AID 1166); conditions: RPMI8226 myeloma viability, higher = more signal;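 also: cells grown under basal conditions without added stimulus; test concentration not given here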
[6] = basal HepG2 mitochondrial membrane potential changes, profiling panel, cell-based, JC-1 fluorescence, 24 h, 100 nL compound (AID 1167); conditions: higher = more signal; also: test concentration not given here
[7] = basal 3T3-L1 adipocyte mitochondrial potential changes, profiling panel, cell-based, JC-1 fluorescence, 3T3-L1 adipocytes, 24 h, 100 nL compound (AID 1168); conditions: JC-1 mitochondrial fluorescence, higher = more signal, called active from +8 up or from −8 down; also: test concentration not given here
[8] = basal RPMI8226 mitochondrial membrane potential changes, profiling panel, cell-based, JC-1 fluorescence, 24 h, 100 nL compound (AID 1169); conditions: RPMI8226 myeloma, JC-1 mitochondrial potential fluorescence, higher = more signal; also: test concentration not given here
[9] = basal MM1S mitochondrial membrane potential changes, profiling panel, cell-based, JC-1 fluorescence, 24 h, 100 nL compound (AID 1170); conditions: higher = more signal; also: test concentration not given here
[10] = A549 lung cancer cell viability effects, profiling panel, resazurin fluorescence, 24 h, PK04 Diversity Set (AID 1171); conditions: higher = more signal, called active from +8 up or from −8 down; also: test concentration not given here
[11] = HepG2 liver cancer cell viability effects, profiling panel, resazurin fluorescence, 24 h, PK04 Diversity Set (AID 1172); conditions: higher = more signal; also: test concentration not given here
[12] = basal S. cerevisiae growth modulation, no modifier, primary screen, OD600, strain BY4716, 24 h, basal condition (AID 1173); conditions: OD600, 24 h, higher = more signal, called active from +8 up or from −8 down
[13] = MM1S myeloma cell viability, profiling panel, resazurin fluorescence, basal, 24 h, PK04 Diversity Set (AID 1174); conditions: higher = more signal, called active from +8 up or from −8 down;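 also: MM1S multiple myeloma cell line; test concentration not given here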
[14] = target: Dihydroorotate dehydrogenase (quinone), mitochondrial (Plasmodium falciparum (isolate 3D7)) (UniProt Q08210); assay: PfDHODH enzyme inhibitors, primary screen, biochemical, C-terminal His tag, absorbance 600 nm (AID 1175); conditions: DCIP absorbance 600 nm, higher = more signal, called active from +8 up or from −8 down;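 also: recombinant parasite enzyme with a five histidine tag at its C terminus; test concentration not given here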
Sequence of Dihydroorotate dehydrogenase (quinone), mitochondrial (Plasmodium falciparum (isolate 3D7)) (Q08210 whole entry, looked up): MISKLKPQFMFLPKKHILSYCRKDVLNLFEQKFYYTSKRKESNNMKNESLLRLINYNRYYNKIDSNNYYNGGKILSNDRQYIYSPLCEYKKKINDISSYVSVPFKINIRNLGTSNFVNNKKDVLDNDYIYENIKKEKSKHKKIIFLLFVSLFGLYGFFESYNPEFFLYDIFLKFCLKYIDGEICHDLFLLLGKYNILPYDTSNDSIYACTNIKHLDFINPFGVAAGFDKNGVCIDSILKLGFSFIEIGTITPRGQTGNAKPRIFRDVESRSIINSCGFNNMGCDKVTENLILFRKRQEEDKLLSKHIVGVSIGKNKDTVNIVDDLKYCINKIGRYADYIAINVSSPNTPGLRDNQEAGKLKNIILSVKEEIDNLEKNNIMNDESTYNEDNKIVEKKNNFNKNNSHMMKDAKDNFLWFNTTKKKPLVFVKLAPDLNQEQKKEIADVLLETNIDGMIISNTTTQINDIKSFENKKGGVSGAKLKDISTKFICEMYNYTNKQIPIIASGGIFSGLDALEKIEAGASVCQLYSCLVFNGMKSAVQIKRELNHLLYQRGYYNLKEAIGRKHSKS

[15] = P. aeruginosa biofilm formation inhibitors, primary screen, strain PAO1, LB-PBS medium, absorbance 600 nm (AID 1176); also: test concentration not given here; conditions: P. aeruginosa PAO1 growth/biofilm, A600, 12 h; higher = more signal
[16] = S. cerevisiae RM11-1a growth modifiers, primary screen, strain RM11-1a, OD600, basal, 24 h (AID 1177); conditions: OD600, 24 h, higher = more signal, called active from +8 up or from −8 down;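 also: cultures grown under basal conditions with no added stressor; test concentration not given here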
[17] = E. coli acrAB mutant growth effects, primary screen, E. coli filamentation inducers, strain DRC39, OD650, 24 h (AID 1178); conditions: higher = more signal, called active from +8 up or from −8 down;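 also: growth measured as culture turbidity by optical density at 650 nm; test concentration not given here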
[18] = E. coli acrAB mutant growth effects, primary screen, E. coli filamentation inducers, strain DRC39, OD650, 48 h (AID 1179);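 also: screen aims at cell division blockers that make cells filament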; conditions: E. coli DRC39 delta-acrAB growth, higher = more signal, called active from +8 up or from −8 down
[19] = RPMI8226 myeloma cell viability, profiling panel, resazurin fluorescence, basal, 24 h, PK04 Diversity Set (AID 1180); conditions: higher = more signal;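 also: RPMI8826 multiple myeloma cell line at 5000 cells per well; test concentration not given here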
[20] = target: E3 ubiquitin-protein ligase XIAP (Homo sapiens) (UniProt P98170); assay: XIAP binders, primary screen, biophysical, small-molecule microarray, fluorescence 635 nm (AID 1181); conditions: small-molecule microarray binding, higher = more signal;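 also: score merges 667 nm emission and signal to noise over triplicate slides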
Sequence of E3 ubiquitin-protein ligase XIAP (Homo sapiens) (P98170 whole entry, looked up): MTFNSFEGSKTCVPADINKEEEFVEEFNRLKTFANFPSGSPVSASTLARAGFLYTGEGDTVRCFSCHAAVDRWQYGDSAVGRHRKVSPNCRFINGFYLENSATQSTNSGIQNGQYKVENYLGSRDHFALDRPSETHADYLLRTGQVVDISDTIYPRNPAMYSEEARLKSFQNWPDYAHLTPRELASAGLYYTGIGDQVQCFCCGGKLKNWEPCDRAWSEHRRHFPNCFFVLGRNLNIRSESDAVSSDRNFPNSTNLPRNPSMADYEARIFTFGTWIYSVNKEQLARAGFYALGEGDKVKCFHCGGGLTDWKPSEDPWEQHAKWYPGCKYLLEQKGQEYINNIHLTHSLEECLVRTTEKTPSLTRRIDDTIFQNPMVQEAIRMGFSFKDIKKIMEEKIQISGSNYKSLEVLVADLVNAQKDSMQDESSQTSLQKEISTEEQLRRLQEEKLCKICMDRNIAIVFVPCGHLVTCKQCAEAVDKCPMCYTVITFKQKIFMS

Structure (SMILES) | z-score [1] | z-score [2] | z-score [3] | z-score [4] | z-score [5] | z-score [6] | z-score [7] | z-score [8] | z-score [9] | z-score [10] | z-score [11] | z-score [12] | z-score [13] | composite z-score [14] | z-score [15] | z-score [16] | z-score [17] | z-score [18] | z-score [19] | composite z-score [20]
C[C@H]1CC[C@H]2C(=O)O[C@H](COc3ccc(C(C)(C)C)cc3)CN2[C@@H]1c1ccc(Br)cc1 | 0.354 | 0.356 | 0.573 | 0.0772 | -2.09 | -0.568 | -0.372 (inactive) | -0.841 | 1.33 | 0.636 (inactive) | -0.158 | -0.407 (inactive) | 0.422 (inactive) | 0.159 (inactive) | -0.409 (inactive) | -0.0809 (inactive) | -1.42 (inactive) | -1.37 (inactive) | 0.432 | -0.19
C=CC[C@@H]1C=C[C@H](ON=C(C)CCN2CCc3nc(-c4ccccc4)c(-c4ccccc4)cc3C2)[C@@H](CO)O1 | 2.2 | 0.114 | 2.31 | -2.36 | -0.141 | 3.86 | -1.91 (inactive) | 0.518 | -1.17 | 0.548 (inactive) | -0.244 | -1.96 (inactive) | -2.02 (inactive) | -0.126 (inactive) | 0.0767 (inactive) | 0.124 (inactive) | 0.921 (inactive) | 0.392 (inactive) | 0.365 | -0.12
CCOC(=O)NN=C1C[C@@H](O)[C@@H](O)[C@@H]2[C@@H]3C(=O)N(c4ccc(F)cc4F)C(=O)[C@@H]3CC[C@@H]12 | 0.187 | -0.384 | -1.12 | 0.218 | 0.617 | 0.333 | 0.076 (inactive) | 0.285 | -0.326 | 0.485 (inactive) | 1.06 | 0.559 (inactive) | 0.514 (inactive) | -0.0225 (inactive) | 0.118 (inactive) | 0.916 (inactive) | 0.239 (inactive) | -0.559 (inactive) | 0.562 | -0.0663
CO[C@@H]1C=CCC(=O)N2CCC[C@H]2C(=O)OC[C@@H](C)C(=O)OC[C@H]1C | 0.623 | 0.244 | 1.17 | 0.138 | -0.267 | 0.848 | 0.00578 (inactive) | -0.257 | 0.269 | 0.585 (inactive) | 1.12 | -0.62 (inactive) | 0.866 (inactive) | 0.321 (inactive) | 0.659 (inactive) | -0.841 (inactive) | 0.947 (inactive) | 0.977 (inactive) | 0.218 | 0.104
CCOC(=O)[C@H](CC(C)C)NC(=O)CCC1CC(OC(=O)NCCc2ccc(F)cc2)CC2(CCCC(COC(=O)NCCc3ccc(Cl)cc3)O2)O1 (stereo not given in full) | -0.977 | 0.248 | -0.49 | 0.73 | -1.23 | -1.04 | 0.133 (inactive) | -0.0969 | -0.232 | 0.608 (inactive) | 0.182 | 0.0981 (inactive) | -0.0687 (inactive) | -0.188 (inactive) | 0.213 (inactive) | -0.596 (inactive) | -0.0646 (inactive) | -0.617 (inactive) | 0.48 | -0.247
O=C1OCCC=C1C(O)CCc1ccccc1 (stereo not given) | 0.0955 | -0.831 | -0.354 | -0.575 | 0.146 | -0.895 | -0.54 (inactive) | 0.0715 | -0.517 | -0.0147 (inactive) | 0.0362 | -0.567 (inactive) | -0.649 (inactive) | -0.0757 (inactive) | -0.564 (inactive) | -0.415 (inactive) | 0.258 (inactive) | 0.137 (inactive) | -0.573 | -0.202
CO[C@H]1COC(=O)CCC[C@@H](C)[C@H](OC)COC(=O)[C@@H]2CCCN2C(=O)CC=C[C@@H]1C | -0.395 | 0.376 | 0.308 | 0.149 | -0.193 | -0.0779 | -0.0693 (inactive) | -0.0032 | -0.87 | -0.186 (inactive) | -0.145 | -0.723 (inactive) | 0.435 (inactive) | -0.44 (inactive) | -1.04 (inactive) | -1.04 (inactive) | -0.367 (inactive) | -0.459 (inactive) | 0.826 | -0.135
CC(C)CON=C1C[C@@H](O)[C@@H](O)[C@@H]2[C@@H]3C(=O)N(c4ccc(F)cc4F)C(=O)[C@@H]3CC[C@H]12 | 0.0042 | -0.934 | -0.222 | 0.597 | -0.567 | 0.861 | -0.131 (inactive) | 0.541 | -1 | 0.495 (inactive) | 0.806 | -0.406 (inactive) | 0.686 (inactive) | -0.223 (inactive) | 0.246 (inactive) | -0.554 (inactive) | 0.404 (inactive) | -0.382 (inactive) | 0.17 | -0.138
COc1cccc([C@H]2Oc3ccc(OC)cc3C(=NOC[C@@H](C)[C@H](OCc3ccccc3)C(C)C)[C@@H]2O)c1 | -0.956 | 0.488 | -0.744 | -0.596 | -2.12 | -3.51 | -0.65 (inactive) | -0.188 | 0.748 | 0.385 (inactive) | -0.214 | 0.635 (inactive) | -0.0524 (inactive) | -0.212 (inactive) | 0.347 (inactive) | 0.846 (inactive) | 0.221 (inactive) | -1.18 (inactive) | 0.0541 | 0.0015
O=C1C[C@@H](O)[C@@H](O)[C@@H]2[C@@H]3C(=O)N(c4cccc(Oc5ccccc5)c4)C(=O)[C@@H]3CC[C@H]12 | -0.0402 | -0.231 | 0.0658 | 0.258 | -0.0527 | -0.101 | -1.02 (inactive) | -0.308 | 0.258 | 0.16 (inactive) | 0.0515 | 0.251 (inactive) | 0.0257 (inactive) | 0.0371 (inactive) | -0.601 (inactive) | 0.132 (inactive) | -0.539 (inactive) | -0.389 (inactive) | 0.0381 | -0.0448
O=C1[C@H]2[C@H]3[C@H](O)[C@H](O)CC(=NOC[C@@H](O)COCc4ccco4)[C@H]3CC[C@H]2C(=O)N1C[C@@H]1CCCO1 | -0.0501 | -1.11 | -1.22 | 0.313 | -0.907 | -0.809 | -0.605 (inactive) | -0.271 | -0.278 | 0.622 (inactive) | 0.639 | 0.0107 (inactive) | -0.324 (inactive) | -0.199 (inactive) | 0.07 (inactive) | -0.0915 (inactive) | -0.481 (inactive) | -0.467 (inactive) | 0.15 | -0.217
CO[C@@H]1C=CCC(=O)N[C@@H](C)C(=O)OC[C@@H](OC)[C@H](C)CCCC(=O)OC[C@H]1C | 0.942 | -0.226 | -0.0306 | 0.188 | -0.0539 | -0.0819 | 0.225 (inactive) | 0.236 | -0.392 | 0.471 (inactive) | 0.287 | -0.445 (inactive) | 0.719 (inactive) | -1.38 (inactive) | -0.479 (inactive) | -0.935 (inactive) | 0.853 (inactive) | 0.174 (inactive) | 1.58 | -0.269
C[C@H]1COC(=O)[C@@H]2CCCN2C(=O)[C@@H](C)COC(=O)[C@H](Cc2ccccc2)NC1=O | -0.398 | -0.501 | -0.501 | 0.119 | -0.364 | 0.278 | -0.906 (inactive) | -0.287 | -0.825 | 0.264 (inactive) | 0.409 | 0.0852 (inactive) | -0.208 (inactive) | -0.926 (inactive) | -0.348 (inactive) | -0.231 (inactive) | 0.0861 (inactive) | 0.503 (inactive) | 0.586 | 1.05

Reference: PubChem BioAssay
